Among the data in PubChem BioAssay (NCATS) are Potency, outcome and IC50 (viability decrease) values, retold here.

The nature of assay [1]: qHTS Screen of the MIPE 4.0 Collection Against Ewings Sarcoma (RDES) (AID 1259252). Also: nearly all actives have a fitted effect of over 35% in size. Also: potency is read from the fitted curve at half-maximal effect. The essentials: (§1)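 Dose series incubated 48 h with cells in RPMI plus 5% FBS, glutamine and penicillin/streptomycin; cell viability then quantified via CellTiter-Glo.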
Assay [2] in a line: qHTS Screen of the MIPE 4.0 Collection Against Ewings Sarcoma (TC71) (AID 1259253). Also: nearly all actives have a fitted effect of over 40% in size. Also: potency is read from the fitted curve at half-maximal effect. The method in brief:
as §1

Assay [3] is described as follows: qHTS Screen of the MIPE 4.0 Collection Against Ewings Sarcoma (EW8) (AID 1259255). Also: nearly all actives have a fitted effect of over 35% in size. Also: potency is read from the fitted curve at half-maximal effect. The essentials: as §1
Assay [4] in a line: qHTS Screen of the MIPE 4.0 Collection Against Ewings Sarcoma (TC32) (AID 1259256). Also: nearly all actives have a fitted effect of over 45% in size. Also: potency is read from the fitted curve at half-maximal effect. The essentials:
as §1

Assay [5] can be described thus: Identifying Small Molecule Inhibitors of Pancreatic Cancer Stem Cells (A2780, Spheroid) (AID 1259357). Also: potency is read from the fitted curve at half-maximal effect.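 Also: spheroids pre-formed over 14 days in stem cell medium on hydrogel; compound exposure lasted 48 h before the ATP luminescence read.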 The settings on record: Potency: A2780 spheroid viability. The method in brief: (§2)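 Spheroids grown 14 days in stem cell media on nonadherent hydrogel before screening; cells attached 4 h, then compound exposure 48 h at 37C, 5% CO2. CellTiter-Glo luminescence normalized to DMSO (no inhibition) and no-cell wells (full inhibition).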

The nature of assay [6]: Identifying Small Molecule Inhibitors of Pancreatic Cancer Stem Cells (SN12C, Adherent) (AID 1259358).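 Also: potency is read from the fitted curve at half-maximal effect; cell survival measured after 48 h of compound exposure.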 The essentials: (§3)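 Endpoint: ATP-based luminescence, 48 h drug exposure. Bortezomib at 9.2 uM final as full-kill control; DMSO vehicle as negative control; activity normalized between vehicle and cell-free wells.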
Assay [7] can be described thus: Identifying Small Molecule Inhibitors of Pancreatic Cancer Stem Cells (SN12C, Spheroid) (AID 1259360). Also: potency is read from the fitted curve at half-maximal effect. The settings on record: Potency: SN12C spheroid viability. The method in brief: as §2
Assay [8] is described as follows: P-glycoprotein substrates identified in KB-3-1 adenocarcinoma cell line, qHTS therapeutic library screen (AID 1346986). Also: nearly all actives have a fitted effect of over 60% in size.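 Also: potency is read from the fitted curve at half-maximal effect; potency is for cytotoxicity meaning loss of cell viability.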 The essentials:
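Compounds were tested in dose-response against KB-3-1 and KB-8-5-11 cells at 37 degree C for 72 h, and viability was measured by luminescence. AC50 values came from curve fitting with class-based activity calls.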

Assay [9] in a line: P-glycoprotein substrates identified in KB-8-5-11 adenocarcinoma cell line, qHTS therapeutic library screen (AID 1346987). Also: nearly all actives have a fitted effect of over 65% in size. Also: potency is read from the fitted curve at half-maximal effect. The method in brief: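 P-gp-mediated resistance screen: KB-8-5-11 cells treated 72 h with compounds in dose-response. CellTiter-Glo viability.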
Assay [10] is described as follows: NS1 protein of Zika virus - qHTS assay to identify small molecule inhibitors in human HEK 293 cells (AID 1347053). Also: nearly all actives have a fitted effect of over 55% in size. Also: potency is read from the fitted curve at half-maximal effect. The essentials:
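HEK 293 cells pretreated with compound for 1 h, then infected with ZIKV MR766 (MOI 0.5) for 24 h at 37 C. NS1 detected by TR-FRET with two anti-NS1 antibodies; normalized to uninfected (0%) and infected (100%) wells.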

Assay [11] is described as follows: qHTS assay to identify small molecule inhibitors of chordoma cells - UCH-1 (AID 1259355). Also: nearly all actives have a fitted effect of over 55% in size. The method in brief:
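Cells (800/well) were seeded and left overnight at 37 C, 5% CO2, then treated with drugs at 15 concentrations plus a combination mix of auranofin, camptothecin, doxorubicin, rubitecan and topotecan. Viability after 48hr was read by CellTiter-Glo luminescence.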

The nature of assay [12]: qHTS assay to identify small molecule inhibitors of chordoma cells - UCH-2 (AID 1259356). Also: series mostly up to about 46 µM.
Assay [13] in a line: Identifying Small Molecule Inhibitors of Pancreatic Cancer Stem Cells (A278, Adherent) (AID 1259361). Also: nearly all actives have a fitted effect of over 35% in size. The method in brief: as §3
Assay [14] in a line: Identifying Small Molecule Inhibitors of Pancreatic Cancer Stem Cells (Panc1, Spheroid) (AID 1259359).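 Also: potency is read from the fitted curve at half-maximal effect; compound exposure lasted 48 h before reading.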 The essentials:
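After a 4 h attachment period, compounds were pinned into wells and cultures held 48 h under standard incubator conditions. Viability was then measured as CellTiter-Glo luminescence following 10 min at room temperature.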

Where “and” joins values, the source holds several entries; their conditions need not be identical. Equal entries are not always repeated. Records with an inconclusive call do not appear. Calls of active or inactive are those of the source. Calls follow the shape of the dose curve; as a rule, active = well fitted curve in the direction sought with a large enough effect; inconclusive = small, poorly fitted or top-dose-only effect, or another doubt; inactive = no such curve, though single readings can be large; an effect the other way counts as inactive or inconclusive.

Consider `COc1cc(C(=O)N2CCC(N3CCN(C)CC3)CC2)ccc1Nc1ncc2c(n1)N(C)c1ccccc1C(=O)N2C`, for which the Potency in assay [1] is 13200 nM (active); in assay [2] it was 4690 nM (active); in assay [3] it was 9350 nM (active); in assay [4] it was 4180 nM (active).
For the compound `C[C@]1(CO)CN(c2cc(C(=O)Nc3ccc4c(c3)-c3c(c(C(N)=O)nn3-c3ccc(F)cc3)CC4)c(Cl)cn2)C[C@@]1(C)CO`, the Potency in [1] was 14800 nM (active); in assay [2], 13200 nM (active); in [3], 16600 nM (active); in assay [4], 13200 nM (active); in [6], 16600 nM (active); in assay [8] it was 5800 nM (active). In assay [10], the Potency was 4690 nM (active). For the same compound, the Potency entry in assay [5], in assay [7] and in [9] was “inactive” in each case.
For the compound `Nc1ccn([C@@H]2CS[C@H](CO)O2)c(=O)n1`, the Potency entry in [1], in assay [2], in assay [3], in assay [4], in assay [11] and in assay [10] was “inactive” in each case. Also, the result in assay [12] was inactive.
`C[C@H]1C[C@@H]2[C@@H]([C@@H](O)C[C@@]3(C)[C@H]2CC[C@]3(O)C(=O)CO)[C@@]2(C)C=CC(=O)C=C12`: the Potency entry in assay [1], in assay [2], in [3], in assay [4], in assay [9] and in assay [10] was “inactive” throughout. The call in assay [12] was inactive.
With `CN(C)CCCN=c1c2ccccc2n(C)c2[nH]c(=O)n(C)c(=O)c12`, the Potency in assay [1] is 2640 nM (active); in assay [2] it was 10500 nM (active); in assay [3], 1180 nM (active); in assay [4], 2960 nM (active); in assay [6] it was 20900 nM (active). Further, the Potency result in assay [5] and in [7] was “inactive” each time. The IC50 (viability decrease) in assay [13] was 11800 nM (active).
Regarding `C=CC(=O)N1CCC[C@@H](n2nc(-c3ccc(Oc4ccccc4)cc3)c3c(N)ncnc32)C1`, the Potency was 20900 nM (active) in [1], 29600 nM (active) in assay [2], 23500 nM (active) in assay [3] and 18700 nM (active) in [4]. For the same compound, the Potency entry in assay [5] was “inactive”.
Turning to `CC[C@@H]1C(=O)N(C)c2cnc(Nc3ccc(C(=O)NC4CCN(C)CC4)cc3OC)nc2N1C1CCCC1`, the Potency is 66.2 nM (active) in assay [1]; 74.3 nM (active) in [2]; 37.2 nM (active) in assay [3]; 46.9 nM (active) in [4]; 8.3 nM (active) in [14]; 33.2 nM (active) in [10]. In addition, the Potency entry in assay [5] is “inactive”. Further, the IC50 (viability decrease) in assay [13] was 13.2 nM (active).
With `NC(=O)Nc1cc(-c2cccc(F)c2)sc1C(=O)N[C@H]1CCCNC1`, the Potency in [1] is 935 nM (active); in [2] it was 93.5 nM (active); in [3], 166 nM (active); in assay [4], 83.3 nM (active); in assay [5] it was 18700 nM (active); in [6], 8330 nM (active). The Potency in assay [9] is 14.8 µM (active) and 7.31 µM (active); in assay [10] it was 264 nM (active). Further, the IC50 (viability decrease) in assay [13] was 1050 nM (active).
Consider `Cn1c2ccccc2c2c3c(c4c5ccccc5n(CCC#N)c4c21)CNC3=O`, for which the Potency in assay [1] is 935 nM (active); in assay [2] it was 1180 nM (active); in [3] it was 8330 nM (active); in assay [4], 4690 nM (active).
With `Nc1ccn([C@@H]2O[C@H](CO)[C@H](O)C2(F)F)c(=O)n1`, the Potency in assay [1] is 52.6 nM (active); in [2], 41.8 nM (active); in assay [3], 16.6 nM (active); in [4], 18.7 nM (active); in assay [10], 743 nM (active). Besides, the compound was classed as inactive in assay [12].
Turning to `COc1c(N2C[C@@H]3CCCN[C@H]3C2)c(F)cc2c(=O)c(C(=O)O)cn(C3CC3)c12`, the Potency result in assay [1], in assay [2], in [3], in assay [4], in assay [11] and in assay [10] was “inactive” in each case. Besides, in assay [12], the call was inactive.
As for `CC[C@@H]1C(=O)N(C)c2cnc(Nc3ccc(C(=O)NC4CCC(N5CCN(CC6CC6)CC5)CC4)cc3OC)nc2N1C(C)C` (stereo partly drawn), the Potency in assay [1] is 105 nM (active); in [2], 118 nM (active); in [3], 74.3 nM (active); in assay [4] it was 66.2 nM (active); in assay [14], 9.3 nM (active); in assay [10], 105 nM (active). In addition, the Potency entry in [5] is “inactive”. Also, the IC50 (viability decrease) in assay [13] was 20.9 nM (active).
With `C=CC(=O)Nc1cc2c(Nc3ccc(F)c(Cl)c3)ncnc2cc1OCCCN1CCOCC1`, the Potency is 20900 nM (active) in assay [1]; 14800 nM (active) in [2]; 16600 nM (active) in assay [3]; 14800 nM (active) in assay [4]; 23500 nM (active) in assay [5]; 20900 nM (active) in assay [7]. For the same compound, in assay [9], the Potency was 18.4 µM (active). The IC50 (viability decrease) in assay [13] was 16600 nM (active). Further, the Potency entry in assay [8] is “inactive”.
As for `Nc1ccc(S(=O)(=O)Nc2ncccn2)cc1`, the Potency result in assay [1], in assay [2], in [3], in [4], in [11] and in [10] was “inactive” each time. For the same compound, the call in assay [12] was inactive.
In the case of `CC1(C)OC2=C(C(=O)c3ccccc3C2=O)[C@H](NCc2ccccc2)[C@H]1O`, the Potency in [1] is 2640 nM (active); in assay [2] it was 2640 nM (active); in [3], 2960 nM (active); in [4] it was 3320 nM (active); in assay [5] it was 14800 nM (active); in assay [14], 743 nM (active). The Potency is 23500 nM (active) in [7] and 9.35 µM (active) in assay [9].
As for `C=CC(=O)Nc1cc2c(Nc3ccc(F)c(Cl)c3)ncnc2cc1C#CC(C)(C)N1CCN(C)CC1`, the Potency in assay [1] is 1870 nM (active); in [2], 2640 nM (active); in assay [3] it was 2350 nM (active); in assay [4], 1320 nM (active); in [5] it was 16600 nM (active); in [14], 5260 nM (active). Further, the Potency in assay [7] was 6620 nM (active); in assay [8], 9200 nM (active); in assay [9], 16.4 µM (active); in assay [10] it was 13200 nM (active). Further, the IC50 (viability decrease) in assay [13] was 6620 nM (active).
In the case of `COC(=O)[C@]12CCC(C)(C)C[C@@H]1[C@@H]1C(=O)C=C3[C@@]4(C)C=C(C#N)C(=O)C(C)(C)[C@@H]4CC[C@@]3(C)[C@]1(C)CC2`, the Potency in assay [1] was 372 nM (active); in [2], 264 nM (active); in assay [3], 296 nM (active); in assay [4], 118 nM (active); in [5], 1320 nM (active); in assay [6], 2640 nM (active). The Potency is 1180 nM (active) in assay [14], 2350 nM (active) in assay [7] and 1320 nM (active) in assay [10]. The IC50 (viability decrease) in assay [13] is 1050 nM (active).
